# These entries were drawn from the full list.
# aSyn 5UTR act: Activators via SNCA 5'UTR binding, MLPCN | alpha-synuclein 5'UTR reporter, activators screen | 7.1% of 300,000 active | AID 1814, 2009 | activity score, % (tested at 7.5 µM), hits read low; in the data active means activity score below about -60%
# An asterisk follows results filed as active.
SMILES,aSyn 5UTR act
CCOC(=O)c1cn2nc(SCc3ccccc3)nc2nc1C,-105*
N/C(=N\OC(=O)CSc1ccccc1)c1ccncc1,-91*
COc1ccc(C2Nc3ccccc3C(=O)N2c2ccc(C)cc2)cc1COc1ccccn1 (stereo not given),-97*
c1ccc(-c2onc3cc4c(cc23)OCCO4)cc1,-167*
O=C(Nc1cccc(Cl)c1)Nc1ccc(Br)cc1F,-115*
COc1ccc(N=C2S/C(=C\c3ccc(Cl)c([N+](=O)[O-])c3)C(=O)N2CCN(C)C)cc1,81
CC(C)c1ccc(OCc2ccc(C(=O)NN3CCN(C)CC3)o2)cc1,-134*
Cc1c(OCC(=O)NC2CC(C)(C)NC(C)(C)C2)ccc2c1oc(=O)c1ccccc12,-107*
COCCn1c(C)cc(C(=O)Cn2nc(C(=O)O)c3ccccc3c2=O)c1C,-116*
COc1ccc2c(c1)C1OCCC1C(c1ccco1)N2 (stereo not given),-76*
COC(=O)c1ccc(NC(=O)Cn2nnc3ccccc32)cc1,-174*
N#C/C(=C\c1cc(Cl)c(OCc2ccc(Cl)cc2)c(Cl)c1)C(N)=O,-143*
COc1ccc(Cl)cc1C(=O)Nc1ccc(Br)c(C)n1,-78*
COc1cccc(COc2cc3ccccc3nc2C)c1,-96*
CC(C)(C)c1cc[n+](C2=C([O-])c3ccccc3C(=O)/C2=N\S(=O)(=O)c2ccccc2)cc1,84
CCS(=O)(=O)c1ccc(OC)c(N=Nc2ccc(O)c3ncccc23)c1,66
CCCc1ccc2oc(C(=O)N(C)Cc3ccn[nH]3)c(C)c2c1,-85*
CC(C)OC(=O)c1ccc(NC(=O)CSc2nc3ncccc3[nH]2)cc1,-62*
O=C(CCCC(=O)N1CCN(c2ccccc2F)CC1)c1ccccc1,-76*
Cc1cc(NC(=O)Nc2ccc(C)c(C)c2)no1,-123*
Clc1ccc(C#Cc2cccnc2)cc1,-187*
Cc1c(C(=O)Nc2nc3ccccc3[nH]2)oc2ccccc12,-258*
CC(=O)Oc1ccccc1/C=C/c1nc2ccccc2c(=O)o1,66
CCOC(=O)c1sc(NC(=O)Nc2ccccc2F)nc1C,70
Cc1cc(C)c(S(=O)(=O)Nc2cc(SCC(=O)O)c(O)c3ccccc23)cc1C,67
SMILES,aSyn 5UTR act
N#Cc1c(C(F)(F)F)cc(-c2ccc(Cl)c(Cl)c2)nc1SCCN1CCOCC1,-64*
COc1cccc(C(=O)NCCn2ccc3ccccc32)c1,-119*
CCc1nc2cc3sc(CC)nc3cc2s1,-133*
COc1ccc2c(c1)CCc1c(C(=O)N3CCCCCC3)noc1-2,-64*
CCOC(=O)c1c(NC(=O)CSc2cccc[n+]2[O-])sc(C(=O)Nc2ccccc2)c1C,-105*
COc1c(C(=O)Nc2nnc(C3CC3)s2)csc1Cl,-97*
COC(=O)C1CCN(C(=O)c2ccc3nc(-c4cccc(OC)c4)oc3c2)CC1,-136*
COC(=O)CCCNC(=O)CCc1nnc(-c2ccc(-c3ccccc3)cc2)o1,77
N/C(=N\OC(=O)Nc1ccccc1)c1ncc(C(F)(F)F)cc1Cl,-115*
c1ccc(CN2CCN(c3cnc4ccccc4n3)CC2)cc1,-208*
CC(=O)c1ccc(NC(=S)NCCc2ccc(S(N)(=O)=O)cc2)cc1,-80*
Nc1nc(-c2ccc(Br)s2)c(Br)s1,-77*
COc1ccc(-c2nnc(-c3ccccc3)o2)cc1OC,-168*
Cn1nnnc1SCc1csc(Nc2ccccc2)n1,-109*
Cc1ccc(NCCC(=O)c2cccs2)cc1,-164*
CCCCOc1ccc(-c2nnn(CC(=O)NCc3ccco3)n2)cc1,-165*
Cn1ccsc1=NC(=O)c1ccc(Cl)cc1,-197*
CCc1ccc(NC(=O)c2ccccc2SC)cc1,-177*
CCC(=O)Nc1nonc1-c1nc2ccccc2n1Cc1cccc2ccccc12,67
Cc1cccc(NCc2cccc3ccccc23)n1,-67*
Cc1cc(O)c(NC(=O)c2cc([N+](=O)[O-])ccc2Cl)cc1C,-106*
O=C(Nc1ncccc1O)c1ccc2c(c1)OCO2,-207*
CCOc1ccc(-c2cc(C(=O)N3CCC(C)CC3)c3ccccc3n2)cc1,-128*
CCC1CCc2c(sc(NC(=O)c3cnccn3)c2C(N)=O)C1 (stereo not given),-86*
Cc1csc(SCC(=O)Nc2ccc3c(c2)OCCO3)n1,-67*
SMILES,aSyn 5UTR act
CN(C)c1ccc(/C=C/c2nnnn2-c2ccccc2)cc1,-157*
CCc1c(C(=O)N/N=C/c2ccc(OCc3ccc(F)cc3)c(OC)c2)nnn1-c1nonc1N,-128*
COc1ccc(CCN2CC(C(=O)N(C)Cc3ccc(C)o3)CCC2=O)cc1 (stereo not given),-87*
COc1cccc(NC(=O)c2ccco2)c1,-116*
OCCOCCNc1ncnc2c1cnn2-c1ccccc1,-137*
Nc1c(C(=O)c2ccc(F)cc2)oc2ccccc12,-137*
O=S(=O)(Cc1cc(-c2ccccc2Cl)no1)c1ccccc1,-130*
CC(=O)c1c(C)nc(-c2ccc(Cl)cc2)nc1N,-239*
CC(=O)NC(=S)Nc1sc2c(c1C(N)=O)CCC(C)C2 (stereo not given),-83*
Cc1ccc(NC(=O)c2ccc([N+](=O)[O-])cc2Cl)nc1,-119*
COc1ccsc1C(=O)Nc1ccc(F)cc1F,-69*
COc1cccc2c1C(=O)c1c(O)c3c(c(O)c1C2=O)C[C@@](O)(C(=O)CO)C[C@@H]3O[C@H]1C[C@H](N)[C@@H](O)[C@H](C)O1,109
CSc1ccccc1NC(=O)c1cc(-c2ccc3c(c2)OCO3)on1,-128*
O=C(COc1ccccc1Cl)Nc1cccnc1,-128*
CCCn1cnc2cc(NCc3ccc(Br)cc3)ccc21,-93*
Cc1ccc(-c2nnc(-c3ccccc3)o2)cc1Br,-149*
O=C(Nc1ccc2cccnc2c1)c1ccc(Br)cc1,-65*
O=C(NNC(=S)Nc1cccc2ccccc12)c1cccc(Br)c1,-79*
Cc1ccc(/C=C2\SC(=S)N(CCCC(=O)Nc3cccnc3)C2=O)cc1,79
COc1ccc2oc(C(=O)NC(C)(C)C)c(C)c2c1,-138*
COc1ccc(C2c3ccc4ccccc4c3Oc3ncn(CCN4CCOCC4)c(=N)c32)cc1OC (stereo not given),105
CC(=O)N(Cc1ccc(F)cc1)C1=C(NCc2ccccc2)C(=O)c2ccccc2C1=O,92
CCOc1ccc(NC(=O)Nc2ccc3nccnc3c2)cc1,-96*
c1ccc2c(-c3csc(-c4ccncc4)n3)c[nH]c2c1,-141*
Cc1ccnc(N(C(=O)Nc2ccccc2)C2=NCC(C)(C)S2)c1,-165*
SMILES,aSyn 5UTR act
O=C(Nc1ccc2[nH]ncc2c1)c1ccc(F)cc1,-90*
Cc1cccc(OCCn2nnc3ccccc32)c1C,-180*
N=c1oc2ccc(Cl)cc2cc1C(=O)Nc1ccc(F)cc1,-68*
C=C(C)CNC(=S)N/N=C/c1ccc(N2CCOCC2)cc1,-64*
Cc1ccc(C(=O)c2nc3c(n2O)CCCC3)cc1,-86*
Cc1c(Cl)ccc2sc(NC(=O)c3ccco3)nc12,-199*
CC(C)(C)c1ccc(C(=O)NCC(=O)N2CCCC2)cc1,-74*
COc1ccc(-n2nc3cc(N)c(Br)cc3n2)cc1,-164*
CCCc1nc2oc3ccccc3c(=O)c2c(=O)n1-c1ccc(C)cc1,-84*
CCc1ccc(C(=O)c2cncc(Br)c2)cc1,-63*
COc1cccc(NC(=O)c2ccc3nc(C)sc3c2)c1,-239*
CCN1/C(=C/c2sc(-c3ccccc3C)c[n+]2C)Sc2ccccc21,94
Cc1ccc(C(=O)COc2ncnc3cc(Cl)ccc23)cc1,-76*

# Screening results deposited in PubChem by Broad Institute.
